# Active and inactive are the calls of the source. The calls were made as follows: active = hit-call score of the fitted dose curve at least 0.9, where 1 is the maximum; inactive = score below 0.9.
# How the values were obtained:
# [1] = read-out: Vascular endothelial growth factor receptor 2 (Homo sapiens) (UniProt P35968); assay: BSK_4H_VEGFRII: BioMAP Diversity Plus: 4H Assay for Vascular endothelial growth factor receptor 2 (VEGFR2) Biomarker Activity (AID 2283031); conditions: primary human endothelial cells (HUVEC); actives raise or lower the signal;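 as to AC50: cell-surface VEGFR2 protein level quantified by ELISA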
# In short: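 In this multiplexed HUVEC system, biomarker ELISA was performed after 24 h chemical exposure. Parallel SRB staining (TCA fixation, 560 nm) tracked cytotoxicity; DMSO served as baseline.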
# [2] = read-out: Human Leukocyte Antigen - DR isotype (HLADR), HLA-DRA (gene 3122); assay: BSK_BE3C_HLADR: BioMAP Diversity Plus: BE3C Assay for Human Leukocyte Antigen - DR isotype (HLADR) Biomarker Activity (AID 2283032); conditions: primary human bronchial epithelial cells; actives raise or lower the signal
# In short: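 Signal came from an ELISA for HLA-DR in human bronchial epithelial primary cells harvested 24 h after treatment; gain- and loss-of-signal fitting used DMSO controls as reference.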
# [3] = read-out: Vascular cell adhesion molecule 1 (VCAM1), VCAM1 (gene 7412); assay: BSK_4H_VCAM1: BioMAP Diversity Plus: 4H Assay for Vascular cell adhesion molecule 1 (VCAM1) Biomarker Activity (AID 2283033); conditions: primary human endothelial cells (HUVEC); actives raise or lower the signal;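 as to outcome: cell-surface VCAM-1 protein measured by ELISA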
# In short: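 Endpoint derived from bidirectional fitting against DMSO controls of VCAM-1 ELISA signal in umbilical vein endothelial cells sampled at 24 h following treatment.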
# [4] = read-out: Interferon-gamma inducible Protein 10 (IP10), CXCL10 (gene 3627); assay: BSK_BE3C_IP10: BioMAP Diversity Plus: BE3C Assay for Interferon-gamma inducible Protein 10 (IP10) Biomarker Activity (AID 2283034); conditions: primary human bronchial epithelial cells; actives raise or lower the signal
# In short: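 Using primary human bronchial epithelial cultures, the assay captures IP-10 by ELISA one day (24 h) after exposure. Parallel SRB staining of total protein flags overt cytotoxicity. Fits run bidirectionally relative to DMSO.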
# [5] = read-out: Transforming growth factor beta 1 (TGFb1), TGFB1 (gene 7040); assay: BSK_BE3C_TGFb1: BioMAP Diversity Plus: BE3C Assay for Transforming growth factor beta 1 (TGFb1) Biomarker Activity (AID 2283036;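 as to outcome: TGF-b1 protein level measured by ELISA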); conditions: primary human bronchial epithelial cells; actives raise or lower the signal
# In short: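 In this human primary bronchial epithelial system, an ELISA quantified TGF-b1 one day after dosing. Endpoint changes in either direction were fitted relative to DMSO.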
# [6] = read-out: Plasminogen activator inhibitor-1 (PAI1), SERPINE1 (gene 5054); assay: BSK_BE3C_PAI1: BioMAP Diversity Plus: BE3C Assay for Plasminogen activator inhibitor-1 (PAI1) Biomarker Activity (AID 2283037); conditions: primary human bronchial epithelial cells; actives raise or lower the signal
# In short: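 PAI-1 biomarker levels in treated human bronchial epithelial cells are determined by ELISA at 24 h. Both increases and decreases relative to DMSO are fitted.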
# [7] = read-out: urokinase plasminogen activator (uPA), PLAU (gene 5328); assay: BSK_BE3C_uPA: BioMAP Diversity Plus: BE3C Assay for urokinase plasminogen activator (uPA) Biomarker Activity (AID 2283038); conditions: primary human bronchial epithelial cells; actives raise or lower the signal;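 as to outcome: uPA protein level quantified by ELISA in cell cultures; uPA read one day after compound addition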
# In short: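 Using confluent primary human lung bronchial epithelial cultures, we dosed chemicals, waited 24 h, then ran a uPA ELISA, fitting bidirectionally against DMSO.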
# [8] = read-out: Urokinase-type plasminogen activator receptor (uPAR), PLAUR (gene 5329); assay: BSK_BE3C_uPAR: BioMAP Diversity Plus: BE3C Assay for Urokinase-type plasminogen activator receptor (uPAR) Biomarker Activity (AID 2283039); conditions: primary human bronchial epithelial cells; actives raise or lower the signal;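 as to outcome: uPAR protein level measured by ELISA on the cells; cells exposed to compound for one day before measurement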
# In short: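 A uPAR ELISA serves as the readout, taken 24 h after treating primary human bronchial epithelial cells. Responses in either direction are fitted against DMSO, which defines baseline activity.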
# [9] = read-out: Interleukin-6 (IL6), IL6 (gene 3569); assay: BSK_CASM3C_IL6: BioMAP Diversity Plus: CASM3C Assay for Interleukin-6 (IL6) Biomarker Activity for (AID 2283040); conditions: primary human coronary artery smooth muscle cells; actives raise or lower the signal
# [10] = read-out: Monokine induced gamma interferon (MIG), CXCL9 (gene 4283); assay: BSK_BE3C_MIG: BioMAP Diversity Plus: BE3C Assay for Monokine induced gamma interferon (MIG) Biomarker Activity (AID 2283035); conditions: primary human bronchial epithelial cells; actives raise or lower the signal
# In short: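 MIG level was determined by ELISA after 24 h chemical treatment of primary human bronchial epithelial cells. Values were fitted bidirectionally with DMSO as the negative control and activity baseline.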
smiles,measurement,setting,value
Nc1nc(N)nc(NC2CC2)n1,outcome,[1],inactive
same,outcome,[2],inactive
same,outcome,[3],inactive
same,outcome,[4],inactive
same,outcome,[5],inactive
same,outcome,[6],inactive
same,outcome,[7],inactive
same,outcome,[8],inactive
same,outcome,[9],inactive
CCCCN(CC)c1c([N+](=O)[O-])cc(C(F)(F)F)cc1[N+](=O)[O-],outcome,[1],inactive
same,outcome,[2],inactive
same,AC50,[3],20 µM (active)
same,AC50,[4],29.9 µM (active)
same,outcome,[5],inactive
same,outcome,[6],inactive
same,outcome,[7],inactive
same,outcome,[8],inactive
same,outcome,[9],inactive
CCc1cccc(CC)c1N(COC)C(=O)CCl,outcome,[1],inactive
same,AC50,[2],33.4 µM (active)
same,AC50,[3],15.3 µM (active)
same,AC50,[4],31.8 µM (active)
same,outcome,[5],inactive
same,outcome,[6],inactive
same,outcome,[7],inactive
same,outcome,[8],inactive
same,outcome,[9],inactive
CCOP(=O)(NC(C)C)Oc1ccc(SC)c(C)c1 (centres undefined),outcome,[1],inactive
same,outcome,[2],inactive
same,outcome,[3],inactive
same,outcome,[4],inactive
same,outcome,[5],inactive
same,outcome,[6],inactive
same,outcome,[7],inactive
same,AC50,[8],5.54 µM (active)
same,outcome,[9],inactive
CCCOCC(=Nc1ccc(Cl)cc1C(F)(F)F)n1ccnc1,AC50,[2],25.7 µM (active)
same,AC50,[3],30.7 µM (active)
same,AC50,[4],32.3 µM (active)
same,AC50,[10],35.3 µM (active)
same,AC50,[6],30.9 µM (active)
same,AC50,[7],34.5 µM (active)
same,AC50,[8],32.8 µM (active)
same,outcome,[9],inactive
COc1cccc(C(=O)NN(C(=O)c2cc(C)cc(C)c2)C(C)(C)C)c1C,outcome,[1],inactive
same,outcome,[2],inactive
same,outcome,[3],inactive
same,outcome,[4],inactive
same,outcome,[5],inactive
same,outcome,[6],inactive
same,outcome,[7],inactive
same,outcome,[8],inactive
same,outcome,[9],inactive
COP(=O)(OC)OC(Br)C(Cl)(Cl)Br (centres undefined),AC50,[1],31.1 µM (active)
same,AC50,[2],27.7 µM (active)
same,AC50,[3],30.7 µM (active)
same,AC50,[4],30.3 µM (active)
same,AC50,[5],33.1 µM (active)
same,AC50,[6],27.9 µM (active)
same,AC50,[7],32 µM (active)
same,AC50,[8],36.6 µM (active)
same,AC50,[9],31.2 µM (active)
CCOC(=O)COc1cc(-c2nn(C)c(OC(F)F)c2Cl)c(F)cc1Cl,outcome,[1],inactive
same,outcome,[2],inactive
same,outcome,[3],inactive
same,outcome,[4],inactive
same,outcome,[5],inactive
same,outcome,[6],inactive
same,outcome,[7],inactive
same,outcome,[8],inactive
same,outcome,[9],inactive
N#CSCSC#N,outcome,[1],inactive
same,outcome,[2],inactive
same,AC50,[3],6.29 µM (active)
same,outcome,[4],inactive
same,outcome,[5],inactive
same,outcome,[6],inactive
same,outcome,[7],inactive
same,outcome,[8],inactive
same,AC50,[9],14.4 µM (active)
CCC(=NOC/C=C/Cl)C1=C(O)CC(C2CCOCC2)CC1=O (centres undefined),outcome,[1],inactive
same,outcome,[2],inactive
same,outcome,[3],inactive
same,outcome,[4],inactive
same,outcome,[5],inactive
same,outcome,[6],inactive
same,outcome,[7],inactive
same,outcome,[8],inactive
same,outcome,[9],inactive
COc1cc(OC)nc(Sc2cccc(Cl)c2C(=O)O)n1,outcome,[1],inactive
same,outcome,[2],inactive
same,outcome,[3],inactive
same,outcome,[4],inactive
same,outcome,[5],inactive
same,outcome,[6],inactive
same,outcome,[7],inactive
same,outcome,[8],inactive
same,outcome,[9],inactive
CCCSP(=O)(OCC)Oc1ccc(Br)cc1Cl (centres undefined),outcome,[1],inactive
same,AC50,[2],32.1 µM (active)
same,AC50,[3],29.8 µM (active)
same,AC50,[4],29.1 µM (active)
same,outcome,[5],inactive
same,outcome,[6],inactive
same,outcome,[7],inactive
same,outcome,[8],inactive
same,AC50,[9],23 µM (active)
CC1=NNC(=O)N(/N=C/c2cccnc2)C1,outcome,[1],inactive
same,outcome,[2],inactive
same,outcome,[3],inactive
same,outcome,[4],inactive
same,outcome,[5],inactive
same,outcome,[6],inactive
same,outcome,[7],inactive
same,outcome,[8],inactive
same,outcome,[9],inactive
CCOP(=S)(OCC)Oc1ccc2c(C)c(Cl)c(=O)oc2c1,outcome,[1],inactive
same,outcome,[2],inactive
same,outcome,[3],inactive
same,outcome,[4],inactive
same,outcome,[5],inactive
same,outcome,[7],inactive
same,outcome,[8],inactive
same,outcome,[9],inactive
CNC(=O)ON=C(C)SC,outcome,[1],inactive
same,outcome,[2],inactive
same,outcome,[3],inactive
same,outcome,[4],inactive
same,outcome,[5],inactive
same,outcome,[6],inactive
same,outcome,[7],inactive
same,outcome,[8],inactive
same,outcome,[9],inactive
CCC(CC)Nc1c([N+](=O)[O-])cc(C)c(C)c1[N+](=O)[O-],outcome,[1],inactive
same,outcome,[2],inactive
same,AC50,[3],20 µM (active)
same,outcome,[4],inactive
same,outcome,[5],inactive
same,outcome,[6],inactive
same,outcome,[7],inactive
same,outcome,[8],inactive
same,AC50,[9],26.9 µM (active)
CC1(C(=O)Nc2ccc(O)c(Cl)c2Cl)CCCCC1,outcome,[1],inactive
same,outcome,[2],inactive
same,outcome,[3],inactive
same,outcome,[4],inactive
same,outcome,[5],inactive
same,outcome,[6],inactive
same,outcome,[7],inactive
same,outcome,[8],inactive
same,outcome,[9],inactive
CCOC(=O)CC(SP(=O)(OC)OC)C(=O)OCC (centres undefined),outcome,[1],inactive
same,outcome,[2],inactive
same,outcome,[3],inactive
same,outcome,[4],inactive
same,outcome,[5],inactive
same,outcome,[6],inactive
same,outcome,[7],inactive
same,outcome,[8],inactive
same,outcome,[9],inactive
CCCCOC(=O)c1ccccc1C(=O)O,outcome,[1],inactive
same,outcome,[2],inactive
same,outcome,[3],inactive
same,outcome,[4],inactive
same,outcome,[5],inactive
same,outcome,[6],inactive
same,outcome,[7],inactive
same,outcome,[8],inactive
same,outcome,[9],inactive

# Source: PubChem BioAssay (EPA / NIEHS)
